Source: PubChem BioAssay (The Scripps Research Institute Molecular Screening Center)
In the library only some 2.4% were active in any assay of this set; here they are far more common.
M1 PAM: human CHRM1 positive allosteric modulation; CHO-K1 hM1, Fluo-8 calcium fluorescence, ACh EC20; 0% = ACh EC20, 100% = maximal ACh; activation, % at 3 µM; 360,000 tested, 0.088% active; P11229; in the data active means activation above about 19%, passing the limit was not always enough
Target sequence (P11229 whole entry, looked up): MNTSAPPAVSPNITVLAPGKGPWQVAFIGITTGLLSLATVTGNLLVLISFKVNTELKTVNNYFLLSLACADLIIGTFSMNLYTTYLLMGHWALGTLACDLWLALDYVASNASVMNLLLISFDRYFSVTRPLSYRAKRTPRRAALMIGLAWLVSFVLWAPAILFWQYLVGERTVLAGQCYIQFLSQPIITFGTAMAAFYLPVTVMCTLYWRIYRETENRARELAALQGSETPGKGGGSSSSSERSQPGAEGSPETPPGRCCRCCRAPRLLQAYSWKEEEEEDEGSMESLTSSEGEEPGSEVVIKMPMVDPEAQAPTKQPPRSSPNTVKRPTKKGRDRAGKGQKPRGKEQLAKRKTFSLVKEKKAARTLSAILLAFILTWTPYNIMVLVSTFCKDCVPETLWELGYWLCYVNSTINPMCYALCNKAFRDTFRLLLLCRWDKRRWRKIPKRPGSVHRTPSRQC
CHO-K1 Ca antag: nonselective inhibitor or artifact in parental CHO-K1 cells; ATP-induced calcium, Fluo-8 fluorescence; inhibition, % at 3 µM; 360,000 tested, 0.6% active;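 active means inhibition above a per-plate cutoff, the plate's mean sample inhibition plus 3 SD, cut at about 24% in these data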;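 further: 0% = DMSO plus EC80 ATP and 100% = DMSO alone without ATP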
M1 antag: antagonists of human M1 muscarinic receptor; CHO-K1 hM1, Fluo-8 calcium fluorescence, ACh EC80 antagonist; inhibition, % at 3 µM; 360,000 tested, 1.3% active; AID 588852;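 active means percent inhibition above its own plate's cutoff, namely the mean of that plate's compound wells plus 3 SD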;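 further: peak over basal fluorescence ratio during 140 s after agonist addition; 0% = ACh EC80 plus DMSO and 100% = DMSO alone without agonist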
M1 PAM parental: nonselective activator or artifact in parental CHO-K1 calcium assay; ATP EC20, Fluo-8 calcium fluorescence; 0% at ATP EC20, 100% at ATP max; activation, % at 3 µM; 360,000 tested, 0.02% active;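 active means activation above the run cutoff, the mean activation of all test compounds plus 3 SD, cut at about 40% in these data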;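 further: peak over basal fluorescence ratio in a 140 s read after ATP addition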
M1 ag: agonists of human M1 muscarinic receptor | CHO-K1 hM1, Fluo-8 calcium fluorescence, agonist mode; 0% DMSO, 100% acetylcholine EC100 | activation, % at 3 µM | 360,000 tested, 0.33% active | AID 588814;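 active means activation above the run's mean compound activation plus 3 SD, cut at about 16% in these data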;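 further: peak over basal fluorescence ratio within a 140 s kinetic read after compound addition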
M1 ag parental: nonselective activator or artifact in parental CHO-K1 cells; Fluo-8 calcium fluorescence; scaled to maximal ATP response, vehicle zero; activation, % at 3 µM; 360,000 tested, 0.48% active; in the data active means activation above about 15%;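 further: untransfected CHO-K1 host cells lacking M1 receptor as counterscreen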
An asterisk follows results filed as active; . = no result shown.

SMILES	M1 PAM	CHO-K1 Ca antag	M1 antag	M1 PAM parental	M1 ag	M1 ag parental
S=C(NCCN(C1CCCCC1)C1CCCC1)Nc1cccc(Cl)c1	-12	6	21	12	-6	3
O=C(/C(=C/O)N=Nc1ccccc1)c1ccncc1	-3	-7	4	-2	-2	23*
CCCCCCCN1C(N(C)C)=NC[C@@H]1Cc1ccccc1	-27	-7	29	7	-12	2
c1ccc(C(c2ccccc2)N2CCN(C(c3ccccn3)c3nnnn3C3CCCC3)CC2)cc1 (stereo unspecified)	-2	-4	6	-7	-5	0
COc1cccc(NC(=O)C2CCCN(S(=O)(=O)c3ccc(-n4cnnn4)cc3)C2)c1 (stereo unspecified)	-3	-8	1	4	8	1
O=C(NC1CC1)c1ccc(CS(=O)(=O)c2c(Cl)cccc2Cl)o1	-8	17	13	-9	-2	0
CCN1CCN(S(=O)(=O)c2ccc(Cl)c(C(=O)N(C)Cc3ccccc3)c2)CC1	15	24*	-5	17	1	0
CC(c1nnc(SCn2nnc3ccccc3c2=O)n1-c1ccc(Cl)cc1)N(C)C (stereo unspecified)	15	-25	-13	20	-4	1
COc1ccc(CNc2cc(NCCCO)c([N+](=O)[O-])c3nonc23)cc1	1	25*	-2	-16	-10	-1
O=C(COC(=O)CCC(=O)c1cccs1)NC1CC1	2	-2	1	-5	-2	16*
Cn1c(NC(=O)c2cc(Br)ccc2Cl)cc(=O)n(C)c1=O	-5	8	2	-8	8	2
CC1=CC(C)C2(CO)COC(c3ccc(O)cc3)C1C2C (stereo unspecified)	3	8	6	-3	5	2
Cc1ccc(NC(=O)c2ccc(Cl)c(S(=O)(=O)N3CCc4ccccc43)c2)nc1	5	10	-4	3	-2	0
CCOC(CNC(=O)c1cccc([N+](=O)[O-])c1)OCC	1	-3	-8	-9	-3	1
C=CCOc1ccc(/C=C/C(=O)OCC(=O)Nc2c(C)n(C)n(-c3ccccc3)c2=O)cc1	4	39*	-16	-3	-2	1
COc1ccc(S(=O)(=O)N(C)c2ccc(OC(=O)C(C)Oc3ccc(F)cc3)cc2)cc1 (stereo unspecified)	5	-4	-10	3	-1	3
O=C(O)c1cccc(Cn2cc(Br)cn2)c1	-4	1	-7	2	-2	0
Cc1ccc(Cn2nnc(C(=O)Nc3cccc(C)c3C)c2N)cc1	-7	14	18	3	39*	13
CCCCNc1nc(NCc2ccccc2)nc2ccccc12	.	54*	.	-17	.	49*
CCCc1cc(=O)[nH]c2nnc(SCC(=O)Nc3cccc(NC(C)=O)c3)n12	16	11	2	-23	20*	0
CCOC(=O)N1CCN(C(=O)c2cnc(Nc3ccccc3OC)c3ccccc23)CC1	-13	7	33*	4	-3	4
C#CC[N+](C)(C)CCCCCCCCC	-3	-5	8	24	-7	0
CCN(CC)c1ccc(C2C(C(=O)OC)=C(C)NC(C)=C2C(=O)OC)cc1	-26	4	37*	-4	-7	0
O=C(Nc1cccc(Cl)c1)Nc1nnc(-c2ccncc2)s1	-10	33*	25	-5	4	11
Cc1ccc(S(=O)(=O)CCc2nnc(NC(=O)c3cnccn3)s2)cc1	-7	-16	11	9	-3	0
SMILES	M1 PAM	CHO-K1 Ca antag	M1 antag	M1 PAM parental	M1 ag	M1 ag parental
CC(Nc1nc(-c2cccnc2)nc2ccccc12)c1ccccc1 (stereo unspecified)	-4	7	-6	13	-5	17*
Cc1ccc(C)c(N/C(N)=N/c2nc(C)cc(C)n2)c1	-21	35*	15	-13	10	27*
O=C(NC(=S)Nc1ccc(F)c(Cl)c1)C1CC1	7	-11	-20	21	-5	0
COc1cccc(-n2nnnc2SCC(=O)Nc2ccccc2OC)c1	12	-6	-22	21	-2	1
CSc1ccccc1-c1ccc2nccn2c1	-25	19	35*	-4	-9	1
CCCC(O)(c1ccc(Cl)cc1)C(CN1CCOCC1)c1ccc(Cl)cc1 (stereo unspecified)	-4	-14	6	6	-7	0
COc1ccc(-c2csc(N(CCCN(C)C)C(=O)c3ccccc3Cl)n2)cc1	-28	-16	53*	11	-9	3
COc1ccc(OC)c(NC(=O)c2cnc3n(c2=O)CCS3)c1	3	26*	-4	-15	-3	0
CCN(C(=O)CSc1nnc(-c2ccncc2)n1-c1ccccc1)C1CCS(=O)(=O)C1 (stereo unspecified)	14	-10	-10	21	-4	7
COc1cc(C)ccc1S(=O)(=O)N1CCN(C23CC4CC(CC(C4)C2)C3)CC1	-22	-9	98*	14	-9	0
CCN(CC)c1ccc(/C=N/NC(=O)CNC(=O)c2ccc3c(c2)OCCO3)cc1	31*	-21	-35	3	-11	-1
Cc1cc(C(=O)Nc2ccc(Cl)cc2)c(C)n1Cc1cccs1	-6	-10	9	13	-4	5
CN1CCC(OC2c3ccccc3CCc3ccccc32)CC1	-30	-11	99*	12	-6	3
CC1CN(c2nc3ccccn3c(=O)c2/C=C(\C#N)C(=O)N2CCOCC2)CC(C)O1 (stereo unspecified)	2	-13	7	12	0	0
CC(=O)SCC[N+](C)(C)C	-29	5	24	9	70*	0
CC(C)(C)[C@]1(O)CCN2C[C@H]3c4ccccc4CCc4cccc(c43)[C@@H]2C1	4	-18	-32	41*	1	2
CN1CCC(OC(=O)COc2ccc(F)cc2)CC1	8	-19	-13	21	-8	1
